Data on twelve sequences can be found in PMC8384837, “Expanding the binding specificity for RNA recognition by a PUF domain”.

What all share (test): yeast three-hybrid, YBZ-1, SC-Leu-His + 0.5 mM 3-AT, 4 days
Conditions in all cases: tags: N-Gal4 AD-HA kept; label: inside an RPR1-promoter hybrid RNA with tandem MS2 sites; ssRNA

For one test, the target named is PUM1 PUF domain R5-QRW (Homo sapiens, UniProt Q14671 828-1176, C1007Q;Q1011W). The method in brief: (§1)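 The interaction score is the logarithmic change in variant frequency from input to selection. It uses log2, with a pseudocount of 1 for absent variants, and frequencies came from PCR-amplified, Illumina-sequenced repeat regions. The libraries were Pumilio-1 PUF domains randomized at the three base-contacting residues per repeat, co-expressed with matching RNA elements in strain YBZ-1 (LexA–MS2 coat fusion, HIS3 reporter). Plating lasted four days on SC-Leu (input) or SC-Leu-His + 0.5 mM 3-AT (selection).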

The target in a further test is PUM1 PUF domain R5-HRP (Homo sapiens, UniProt Q14671 828-1176, C1007H;Q1011P). The method in brief:
as §1

The next test addresses PUM1 PUF domain R3-GVE (Homo sapiens, UniProt Q14671 828-1176, C935G;R936V;Q939E). A digest of the protocol:
as §1

Another test concerns the target PUM1 PUF domain R3-TWG (Homo sapiens, UniProt Q14671 828-1176, C935T;R936W;Q939G). A digest of the protocol: as §1
The target of the next test is PUM1 PUF domain R8-KRA (Homo sapiens, UniProt Q14671 828-1176, N1122K;Y1123R;Q1126A). The method in brief:
as §1

In the next test the target is PUM1 PUF domain R8-FHK (Homo sapiens, UniProt Q14671 828-1176, N1122F;Y1123H;Q1126K). The method in brief:
as §1

The target of the next test is PUM1 PUF domain R8-LWR (Homo sapiens, UniProt Q14671 828-1176, N1122L;Y1123W;Q1126R). A digest of the protocol:
as §1

For the next test, the target named is PUM1 PUF domain R8-VWQ (Homo sapiens, UniProt Q14671 828-1176, N1122V;Y1123W). A digest of the protocol:
as §1

Another test concerns the target PUM1 PUF domain R8-SWG (Homo sapiens, UniProt Q14671 828-1176, N1122S;Y1123W;Q1126G). A digest of the protocol: as §1
The target of another test is PUM1 PUF domain R8-RGK (Homo sapiens, UniProt Q14671 828-1176, N1122R;Y1123G;Q1126K). A digest of the protocol:
as §1

A further test addresses T1, PUM1 PUF domain R6-LYC (Homo sapiens, UniProt Q14671 828-1176, N1043L;Q1047C).
T1 sequence: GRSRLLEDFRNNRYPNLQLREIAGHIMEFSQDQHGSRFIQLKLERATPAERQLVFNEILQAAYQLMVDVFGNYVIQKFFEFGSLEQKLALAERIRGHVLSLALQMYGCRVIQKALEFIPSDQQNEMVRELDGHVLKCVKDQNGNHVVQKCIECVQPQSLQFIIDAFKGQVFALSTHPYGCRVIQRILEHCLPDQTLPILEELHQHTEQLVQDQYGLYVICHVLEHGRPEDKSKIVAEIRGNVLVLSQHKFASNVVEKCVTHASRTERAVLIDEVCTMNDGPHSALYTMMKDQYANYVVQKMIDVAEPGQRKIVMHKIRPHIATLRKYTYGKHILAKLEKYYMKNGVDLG
A digest of the protocol:
as §1

A further test has as its target PUM1 PUF domain R7-GGN (Homo sapiens, UniProt Q14671 828-1176, S1079G;N1080G;E1083N). A digest of the protocol: as §1
A further test concerns the target PUM1 PUF domain R7-RVV (Homo sapiens, UniProt Q14671 828-1176, S1079R;N1080V;E1083V). The method in brief:
as §1

For another test, the target named is PUM1 PUF domain R1-KSS (Homo sapiens, UniProt Q14671 828-1176, S863K;R864S;Q867S). A digest of the protocol:
as §1

The target in another test is PUM1 PUF domain R3-KSG (Homo sapiens, UniProt Q14671 828-1176, C935K;R936S;Q939G). A digest of the protocol: as §1
In a further test the target is PUM1 PUF domain R3-GFF (Homo sapiens, UniProt Q14671 828-1176, C935G;R936F;Q939F). The method in brief:
as §1

The next test has as its target PUM1 PUF domain R4-SNM (Homo sapiens, UniProt Q14671 828-1176, N971S;H972N;Q975M). A digest of the protocol: as §1
The target in another test is PUM1 PUF domain R3-APF (Homo sapiens, UniProt Q14671 828-1176, C935A;R936P;Q939F). A digest of the protocol: as §1
A further test concerns the target PUM1 PUF domain R4-EWY (Homo sapiens, UniProt Q14671 828-1176, N971E;H972W;Q975Y). The method in brief:
as §1

The target in another test is PUM1 PUF domain R7-EFG (Homo sapiens, UniProt Q14671 828-1176, S1079E;N1080F;E1083G). A digest of the protocol: as §1

As for “GGCUAGAACUAGUGGAUCCCCCGGCGCCCGGCGGCUCGAGCCCGGGUAAGUGUCAAUAGUCUGCAUGCCGCCGGGCGCCAUGCCUGCAGGUCGACUCUAGAAAACAUG”, the binding signal with PUM1 PUF domain R5-QRW is 0.43 log2 enrichment (interaction score); with PUM1 PUF domain R5-HRP, 1.78 log2 enrichment (interaction score).

In the case of “GGCUAGAACUAGUGGAUCCCCCGGCGCCCGGCGGCUCGAGCCCGGGUAAGUGUAAGUAGUCUGCAUGCCGCCGGGCGCCAUGCCUGCAGGUCGACUCUAGAAAACAUG”, the figures for the binding signal with PUM1 PUF domain R3-GVE and in the test with PUM1 PUF domain R3-TWG were 3.97 log2 enrichment (interaction score) and 4.61 log2 enrichment (interaction score), respectively.

For “GGCUAGAACUAGUGGAUCCCCCGGCGCCCGGCGGCUCGAGCCCGGGUAAGCGUAAAUAGUCUGCAUGCCGCCGGGCGCCAUGCCUGCAGGUCGACUCUAGAAAACAUG”, the binding signal was 2.55 log2 enrichment (interaction score) with PUM1 PUF domain R8-KRA; 3.34 log2 enrichment (interaction score) with PUM1 PUF domain R8-FHK; 4.82 log2 enrichment (interaction score) in the test with PUM1 PUF domain R8-LWR; 2.89 log2 enrichment (interaction score) with PUM1 PUF domain R8-VWQ; 2.43 log2 enrichment (interaction score) in the test with PUM1 PUF domain R8-SWG; 2.62 log2 enrichment (interaction score) with PUM1 PUF domain R8-RGK.

Consider “GGCUAGAACUAGUGGAUCCCCCGGCGCCCGGCGGCUCGAGCCCGGGUAAGUGAAAAUAGUCUGCAUGCCGCCGGGCGCCAUGCCUGCAGGUCGACUCUAGAAAACAUG”, for which, in the test with PUM1 PUF domain R6-LYC, the binding signal is 3.19 log2 enrichment (interaction score).

For “GGCUAGAACUAGUGGAUCCCCCGGCGCCCGGCGGCUCGAGCCCGGGUAAGUUUAAAUAGUCUGCAUGCCGCCGGGCGCCAUGCCUGCAGGUCGACUCUAGAAAACAUG”, the results for the binding signal with PUM1 PUF domain R7-GGN and with PUM1 PUF domain R7-RVV were 3.78 log2 enrichment (interaction score) and 2.58 log2 enrichment (interaction score), respectively.

As for “GGCUAGAACUAGUGGAUCCCCCGGCGCCCGGCGGCUCGAGCCCGGGUAAGUGUAAAUCGUCUGCAUGCCGCCGGGCGCCAUGCCUGCAGGUCGACUCUAGAAAACAUG”, the binding signal in the test with PUM1 PUF domain R1-KSS is 4.09 log2 enrichment (interaction score).

Take “GGCUAGAACUAGUGGAUCCCCCGGCGCCCGGCGGCUCGAGCCCGGGUAAGUGUAAUUAGUCUGCAUGCCGCCGGGCGCCAUGCCUGCAGGUCGACUCUAGAAAACAUG”: the binding signal in the test with PUM1 PUF domain R3-TWG is 0.73 log2 enrichment (interaction score); in the test with PUM1 PUF domain R3-KSG, 2.51 log2 enrichment (interaction score).

Regarding “GGCUAGAACUAGUGGAUCCCCCGGCGCCCGGCGGCUCGAGCCCGGGUAAGUGUAAAUAGUCUGCAUGCCGCCGGGCGCCAUGCCUGCAGGUCGACUCUAGAAAACAUG”, the binding signal was 1.2 log2 enrichment (interaction score) in the test with PUM1 PUF domain R8-KRA; 5.53 log2 enrichment (interaction score) in the test with PUM1 PUF domain R3-GFF; 3.91 log2 enrichment (interaction score) in the test with PUM1 PUF domain R6-LYC; 4.7 log2 enrichment (interaction score) with PUM1 PUF domain R8-LWR; 2 log2 enrichment (interaction score) in the test with PUM1 PUF domain R4-SNM; 2.95 log2 enrichment (interaction score) with PUM1 PUF domain R8-SWG. Also, the binding signal with PUM1 PUF domain R8-RGK was 0.16 log2 enrichment (interaction score); with PUM1 PUF domain R3-APF, 5.42 log2 enrichment (interaction score).

“GGCUAGAACUAGUGGAUCCCCCGGCGCCCGGCGGCUCGAGCCCGGGUAAGUGUUAAUAGUCUGCAUGCCGCCGGGCGCCAUGCCUGCAGGUCGACUCUAGAAAACAUG”: the binding signal in the test with PUM1 PUF domain R5-HRP is 3.28 log2 enrichment (interaction score).

Take “GGCUAGAACUAGUGGAUCCCCCGGCGCCCGGCGGCUCGAGCCCGGGUAAGUGUGAAUAGUCUGCAUGCCGCCGGGCGCCAUGCCUGCAGGUCGACUCUAGAAAACAUG”: the binding signal with PUM1 PUF domain R5-QRW was 4.36 log2 enrichment (interaction score).

On to “GGCUAGAACUAGUGGAUCCCCCGGCGCCCGGCGGCUCGAGCCCGGGUAAGUGUAUAUAGUCUGCAUGCCGCCGGGCGCCAUGCCUGCAGGUCGACUCUAGAAAACAUG”, for which the binding signal with PUM1 PUF domain R4-SNM was 2.9 log2 enrichment (interaction score); with PUM1 PUF domain R4-EWY, 5.52 log2 enrichment (interaction score).

As to “GGCUAGAACUAGUGGAUCCCCCGGCGCCCGGCGGCUCGAGCCCGGGUAAGUCUAAAUAGUCUGCAUGCCGCCGGGCGCCAUGCCUGCAGGUCGACUCUAGAAAACAUG”, the binding signal with PUM1 PUF domain R7-EFG was 3.46 log2 enrichment (interaction score).
